# Measurements taken from PubChem BioAssay (Tox21).
# Values without a mark were called inactive. Results filed as inconclusive are left out. A call without a number means that no potency is given here. The source made the active and inactive calls. Unless noted, the call rests on the fitted dose curve; in most records, active means well fitted curve in the direction sought with a large enough effect in the repeat runs; inconclusive means weak or mixed curves; inactive means no such curve, though single readings can be large; an effect the other way counts as inactive or inconclusive. Non-standard residues stand in square brackets, D forms with d. Residues, ends and D or L forms follow the SMILES beside them. *: point of attachment. Sta = CC(C)C[C@H](N)[C@@H](O)CC(=O)O; Isovaleryl = CC(C)CC(=O)*
# Key:
# [1] = qHTS assay to identify small molecule HDAC inhibitors - cell viability counter screen (AID 1259365); further: series mostly up to about 92 µM; nearly all actives have a fitted effect of over 50% in size
# How it was run: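 Measured quantity is CellTiter-Glo luminescence from wild-type HCT-116 cells after compound incubation of 2hr at 37C, 5% CO2; reagent developed 30min at room temperature.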
# [2] = qHTS assay to identify small molecule agonists of the sonic hedgehog signaling (Shh) pathway - cell viability counter screen (AID 1259366); further: nearly all actives have a fitted effect of over 50% in size
# How it was run: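 In quantitative high-throughput format, 3T3 Gli1-Luc cells were exposed to compounds for 24hr and multiplexed for viability using CellTiter-Fluor, incubated 1hr at 37C before the fluorescence read.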
# [3] = qHTS assay to identify small molecule antagonists of the sonic hedgehog signaling (Shh) pathway - cell viability counter screen (AID 1259367); further: nearly all actives have a fitted effect of over 55% in size
# How it was run: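 Cytotoxicity was assessed in parallel with Shh reporter activity by measuring live-cell protease fluorescence (CellTiter-Fluor) in NIH/3T3 cells stably carrying Gli1-Luc, treated with compound under conditioned medium stimulation for 23 hr plus 1 hr reagent incubation.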
# [4] = qHTS assay to identify small molecule agonists of the sonic hedgehog signaling (Shh) pathway (AID 1259368; calls by dose curve;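 further: NIH/3T3-derived 3T3Gli1-Luc cells carrying a stable Gli1-driven firefly luciferase reporter; series mostly up to about 92 µM; nearly all actives have a fitted effect of over 15% in size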)
# How it was run: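 Cells of a mouse NIH/3T3 clone stably expressing luciferase under the Gli1 transcriptional response element are exposed to test chemicals for 24 hr at 37 C. Pathway activation is detected as a rise in luminescence.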
# [5] = target: Estrogen receptor beta (Homo sapiens) (UniProt Q92731); test: qHTS assay to identify small molecule agonists of the estrogen receptor beta (ER-beta) signaling pathway (AID 1259377; active means well fitted activation curve with a large enough effect in the signal ratio in the repeat runs, not every such curve was filed as active; the % refers to the signal ratio; further: potency means the concentration at half of the fitted maximal effect)
# How it was run: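 Reporter cells (HEK293T, ER-beta-UAS-bla) receive compounds or DMSO after a 6 hr pre-incubation. They then incubate 16 hr at 37C/5% CO2, and fluorescence from LiveBLAzer B/G substrate is measured after 2 hours at room temperature.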
# [6] = qHTS assay to identify small molecule agonists of the androgen receptor (AR) signaling pathway in the presence of an antagonist - cell viability counter screen (AID 1259379);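 further: MDA-kb2 human breast cancer cells carrying an MMTV luciferase reporter; series mostly up to about 92 µM; nearly all actives have a fitted effect of over 25% in size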
# How it was run: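 Cytotoxicity is assessed by CellTiter-Fluor in MDA-kb2 cells carrying an MMTV-driven luciferase reporter. Cells receive 3.0uM nilutamide plus compounds at 15 concentrations and incubate 16 hr at 37C without CO2 before fluorescence reading.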
# [7] = qHTS assay to identify small molecule agonists of the estrogen receptor beta (ER-beta) signaling pathway - cell viability counter screen (AID 1259380); further: nearly all actives have a fitted effect of over 30% in size
# How it was run: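 Cytotoxicity is measured in parallel with the reporter screen: after 16 hr compound exposure at 37C and a 2 hr LiveBLAzer step, CellTiter-Glo is added to the same ER-beta-UAS-bla HEK293T wells and luminescence read after 30 min.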
# [8] = target: Androgen receptor (Homo sapiens) (UniProt P10275); test: qHTS assay to identify small molecule agonists of the androgen receptor (AR) signaling pathway in the presence of an antagonist (AID 1259381; calls by dose curve; further: nearly all actives have a fitted effect of over 15% in size)
# How it was run: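 Agonist-mode confirmation screen: human MDA-kb2 cells stably expressing luciferase under an MMTV promoter bearing AR and GR response elements, co-treated with 3.0uM nilutamide (final). Luminescence measured after 16hr compound incubation.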
# [9] = qHTS assay to identify small molecule antagonists of the sonic hedgehog signaling (Shh) pathway (AID 1259369; calls by dose curve; further: nearly all actives have a fitted effect of over 45% in size)
# How it was run: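 Cells are plated and held 4hr at 37 C, compounds (DMSO) are pinned in, conditioned medium is added to stimulate the pathway, and after 24hr luciferase reagent is added for 30min before luminescence is read.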
# [10] = target: Estrogen receptor beta (Homo sapiens) (UniProt Q92731); test: qHTS assay to identify small molecule antagonists of the estrogen receptor beta (ER-beta) signaling pathway (AID 1259378; active means well fitted inhibition curve with a large enough effect in the signal ratio in the repeat runs, not every such curve was filed as active; the % refers to the signal ratio)
# How it was run: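 ER-beta-UAS-bla HEK293T (GripTite) cells in 2% charcoal-stripped FBS medium were preincubated 6 hr at 37C, dosed with compound, then stimulated with 1 nM E2 (final) for 16 hr; beta-lactamase reporter read by B/G FRET fluorescence after 2 hr substrate loading.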
# Chain of Androgen receptor (Homo sapiens) (P10275 whole entry, looked up): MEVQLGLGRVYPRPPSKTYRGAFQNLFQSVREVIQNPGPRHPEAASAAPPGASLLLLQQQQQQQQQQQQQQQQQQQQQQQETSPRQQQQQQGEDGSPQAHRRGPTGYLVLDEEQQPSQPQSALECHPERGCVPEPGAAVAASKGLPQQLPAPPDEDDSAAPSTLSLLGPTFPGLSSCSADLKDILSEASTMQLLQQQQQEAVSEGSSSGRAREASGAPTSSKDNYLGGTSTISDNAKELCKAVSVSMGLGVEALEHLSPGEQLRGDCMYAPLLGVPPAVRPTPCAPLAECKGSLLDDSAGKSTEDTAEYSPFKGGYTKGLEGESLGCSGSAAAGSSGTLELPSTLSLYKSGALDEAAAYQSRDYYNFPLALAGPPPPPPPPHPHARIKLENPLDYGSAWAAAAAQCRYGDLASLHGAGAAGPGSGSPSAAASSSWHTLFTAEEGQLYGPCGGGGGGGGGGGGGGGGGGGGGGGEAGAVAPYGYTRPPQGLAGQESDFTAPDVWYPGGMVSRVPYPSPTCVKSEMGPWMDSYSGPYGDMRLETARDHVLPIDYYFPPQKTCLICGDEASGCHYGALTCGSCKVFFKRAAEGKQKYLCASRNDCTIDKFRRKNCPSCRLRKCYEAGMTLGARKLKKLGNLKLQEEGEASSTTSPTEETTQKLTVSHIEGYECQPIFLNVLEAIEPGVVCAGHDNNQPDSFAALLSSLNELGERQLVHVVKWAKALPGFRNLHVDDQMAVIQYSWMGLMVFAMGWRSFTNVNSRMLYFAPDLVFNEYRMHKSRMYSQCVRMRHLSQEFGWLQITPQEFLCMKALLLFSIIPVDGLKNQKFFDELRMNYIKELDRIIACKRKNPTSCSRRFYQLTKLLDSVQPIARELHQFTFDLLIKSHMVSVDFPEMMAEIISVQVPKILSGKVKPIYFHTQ
# Chain of Estrogen receptor beta (Homo sapiens) (Q92731 whole entry, looked up): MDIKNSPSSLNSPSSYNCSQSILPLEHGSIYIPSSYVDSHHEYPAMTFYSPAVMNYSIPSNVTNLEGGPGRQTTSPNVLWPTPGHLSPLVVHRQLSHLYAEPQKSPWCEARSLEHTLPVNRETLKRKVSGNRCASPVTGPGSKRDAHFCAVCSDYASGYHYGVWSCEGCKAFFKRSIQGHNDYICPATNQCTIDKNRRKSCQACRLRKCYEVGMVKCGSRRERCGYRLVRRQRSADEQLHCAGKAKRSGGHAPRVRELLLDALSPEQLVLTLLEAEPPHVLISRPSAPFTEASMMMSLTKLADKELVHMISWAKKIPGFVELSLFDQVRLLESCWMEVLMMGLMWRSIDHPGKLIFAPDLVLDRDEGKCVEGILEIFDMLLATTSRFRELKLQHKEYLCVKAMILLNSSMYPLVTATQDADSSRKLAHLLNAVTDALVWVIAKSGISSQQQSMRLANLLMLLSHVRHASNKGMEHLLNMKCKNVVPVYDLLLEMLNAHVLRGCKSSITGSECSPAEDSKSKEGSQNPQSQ
smiles,measurement,setting,value
O=C(c1ccccc1)c1cccc(O)c1,outcome,[1],inactive
same,outcome,[2],inactive
same,outcome,[3],inactive
same,outcome,[4],inactive
same,Potency,[5],12.4 µM (active)
same,outcome,[6],inactive
same,Potency,[7],inactive
same,outcome,[8],inactive
CNC(C)=O,outcome,[1],inactive
same,outcome,[2],inactive
same,outcome,[3],inactive
same,Potency,[9],inactive
same,Potency,[5],inactive
same,outcome,[10],inactive
same,outcome,[6],inactive
same,Potency,[7],inactive
O=C1CCCc2c(O)cccc21,outcome,[1],inactive
same,outcome,[2],inactive
same,outcome,[3],inactive
same,Potency,[9],inactive
same,outcome,[6],inactive
same,Potency,[7],inactive
same,outcome,[8],inactive
C[C@@H](CN1CC(=O)NC(=O)C1)N1CC(=O)NC(=O)C1,outcome,[1],inactive
same,outcome,[2],inactive
same,outcome,[3],inactive
same,outcome,[4],inactive
same,Potency,[5],inactive
same,outcome,[10],inactive
same,outcome,[6],inactive
same,Potency,[7],inactive
same,outcome,[8],inactive
CCCC(=O)OC,outcome,[1],inactive
same,outcome,[2],inactive
same,outcome,[3],inactive
same,outcome,[4],inactive
same,Potency,[5],inactive
same,outcome,[10],inactive
same,outcome,[6],inactive
same,Potency,[7],inactive
CC(=O)Nc1ccc(OCCOCCOc2ccc(NC(C)=O)cc2)cc1,outcome,[1],inactive
same,outcome,[2],inactive
same,outcome,[3],inactive
same,Potency,[9],inactive
same,outcome,[6],inactive
CC(=O)Nc1ccc(S(=O)(=O)Nc2cc(C)on2)cc1,outcome,[1],inactive
same,outcome,[2],inactive
same,outcome,[3],inactive
same,outcome,[4],inactive
same,outcome,[6],inactive
same,Potency,[7],inactive
CCCCCCCCC1CO1 (stereo not given),outcome,[1],inactive
same,outcome,[2],inactive
same,outcome,[3],inactive
same,outcome,[4],inactive
same,Potency,[5],inactive
same,outcome,[10],inactive
same,outcome,[6],inactive
same,Potency,[7],inactive
same,outcome,[8],inactive
C/C=C(\C)C=O,outcome,[1],inactive
same,outcome,[2],inactive
same,outcome,[3],inactive
same,outcome,[4],inactive
same,Potency,[5],inactive
same,outcome,[10],inactive
same,outcome,[6],inactive
same,Potency,[7],inactive
CC(=O)c1ccc(O)c(C(N)=O)c1,outcome,[1],inactive
same,outcome,[2],inactive
same,outcome,[3],inactive
same,Potency,[9],inactive
same,Potency,[5],inactive
same,outcome,[10],inactive
same,outcome,[6],inactive
same,Potency,[7],inactive
same,outcome,[8],inactive
CCc1ccc(CC)cc1,outcome,[1],inactive
same,outcome,[2],inactive
same,outcome,[3],inactive
same,Potency,[9],inactive
same,Potency,[5],inactive
same,outcome,[10],inactive
same,outcome,[6],inactive
same,Potency,[7],inactive
COC(=O)C(c1ccccc1Cl)N1CCc2sccc2C1 (stereo not given),outcome,[1],inactive
same,outcome,[2],inactive
same,outcome,[3],inactive
same,Potency,[9],inactive
same,outcome,[6],inactive
same,Potency,[7],inactive
CC(O)CCCCn1c(=O)c2c(ncn2C)n(C)c1=O (stereo not given),outcome,[1],inactive
same,outcome,[2],inactive
same,outcome,[3],inactive
same,outcome,[4],inactive
same,outcome,[6],inactive
same,Potency,[7],inactive
CC(C)CC(=O)N[C@H](C(=O)N[C@H](C(=O)N[C@@H](CC(C)C)[C@@H](O)CC(=O)N[C@@H](C)C(=O)N[C@@H](CC(C)C)[C@@H](O)CC(=O)O)C(C)C)C(C)C (Isovaleryl-VV[Sta]A[Sta]-OH),outcome,[1],inactive
same,outcome,[2],inactive
same,outcome,[3],inactive
same,outcome,[4],inactive
same,outcome,[6],inactive
same,Potency,[7],inactive
O=C(O)Cc1ccccc1Oc1ccc(Cl)cc1Cl,outcome,[1],inactive
same,outcome,[2],inactive
same,outcome,[3],inactive
same,Potency,[9],inactive
same,outcome,[6],inactive
CC(C)(C)C(=O)NCCCC(=O)O,outcome,[1],inactive
same,outcome,[2],inactive
same,outcome,[3],inactive
same,outcome,[4],inactive
same,outcome,[6],inactive
same,Potency,[7],inactive
O=CN1CCCCC1,outcome,[1],inactive
same,outcome,[2],inactive
same,outcome,[3],inactive
same,Potency,[9],inactive
same,Potency,[5],inactive
same,outcome,[10],inactive
same,outcome,[6],inactive
same,Potency,[7],inactive
CC(C)C[P+](C)(CC(C)C)CC(C)C,outcome,[1],inactive
same,outcome,[2],inactive
same,outcome,[3],inactive
same,outcome,[4],inactive
same,outcome,[10],inactive
same,outcome,[6],inactive
CCCC[O][Al]([O]CCCC)[O]CCCC,outcome,[1],inactive
same,outcome,[2],inactive
same,outcome,[3],inactive
same,outcome,[4],inactive
same,outcome,[6],inactive
same,Potency,[7],inactive
CC(C)(O)c1ccc(C(C)(C)O)cc1,outcome,[1],inactive
same,outcome,[2],inactive
same,outcome,[3],inactive
same,Potency,[9],inactive
same,outcome,[6],inactive
same,Potency,[7],inactive
CC(C)C(=O)Nc1cccc(C2CN3CCSC3=N2)c1 (stereo not given),outcome,[1],inactive
same,outcome,[2],inactive
same,outcome,[3],inactive
same,outcome,[4],inactive
same,Potency,[5],inactive
same,outcome,[10],inactive
same,outcome,[6],inactive
same,Potency,[7],inactive
same,outcome,[8],inactive
N#Cc1cc(NC(=O)C(=O)O)c(Cl)c(NC(=O)C(=O)O)c1,outcome,[1],inactive
same,outcome,[2],inactive
same,outcome,[3],inactive
same,outcome,[4],inactive
same,outcome,[6],inactive
same,outcome,[8],inactive
c1coc(Cn2cccc2)c1,outcome,[1],inactive
same,outcome,[2],inactive
same,outcome,[3],inactive
same,Potency,[9],inactive
same,Potency,[5],inactive
same,outcome,[10],inactive
same,outcome,[6],inactive
same,Potency,[7],inactive
C[C@@H]1NC(=O)[C@@H](N)CNC(=O)[C@H](C2CCNC(N)=N2)NC(=O)/C(=C/NC(N)=O)NC(=O)[C@H](CNC(=O)C[C@@H](N)CCCN)NC1=O (stereo not given in full),"activity change, negative = cytotoxicity",[1],-0.0427% [at 0.349 µM]
same,"viability change, negative = cytotoxic",[2],-4% [at 0.349 µM]
same,"viability change, negative = cytotoxic",[3],1.74% [at 0.349 µM]
same,"activity change, negative = inhibition",[9],22.6% [at 0.349 µM]
same,activation,[5],1.61% [at 0.348 µM]
same,"activity, negative = inhibition",[10],-0.409% [at 0.349 µM]
same,"activity change, negative = cytotoxicity",[6],5.61% [at 0.35 µM]
Nc1nc(Cl)cc(Cl)n1,outcome,[1],inactive
same,outcome,[2],inactive
same,outcome,[3],inactive
same,outcome,[4],inactive
same,Potency,[5],inactive
same,outcome,[10],inactive
same,outcome,[6],inactive
same,Potency,[7],inactive
CCCCCCCCOCCC#N,outcome,[1],inactive
same,outcome,[2],inactive
same,outcome,[3],inactive
same,Potency,[9],inactive
same,Potency,[5],inactive
same,outcome,[6],inactive
same,Potency,[7],inactive
